A selection: hits, their analogues and other compounds. The true share with any hit is near 18%.
TDP1 cell CPT: growth inhibition of DT40 Tdp1-/-;hTDP1 cells with camptothecin (screen for TDP1 inhibitors); chicken DT40 Tdp1-/-;hTDP1 cells + 20 nM CPT, ATP luminescence, 48 h; Potency, µM (series often up to 46.2 µM), hits mostly inhibitors; hit rate 12% among 420,000; AID 686979; also: nearly all actives have a fitted effect of over 55% in size
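Chicken DT40 Tdp1-/- cells stably complemented with human TDP1 were seeded at 400 cells/well in medium containing 20 nM camptothecin, exposed to pin-transferred compounds, and grown at 37 °C for at least 48 hr. Viability was read as ATP luminescence.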
GCN5L2 inh: inhibitors of human GCN5L2 histone acetyltransferase; GCN5L2 HAT assay, ThioGlo1 CoA-SH fluorescence; Potency, µM (titrated, usually from 58.9 µM), most hits filed as inhibitors; hit rate 0.21% among 390,000
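Compounds, pin-transferred from DMSO stocks, meet 20nM GCN5L2 for 15 min before the reaction begins with H3(1-25) peptide (75uM) and acetyl-CoA (70uM). Thiol-reactive ThioGlo1 reports CoA release over 20 min at room temperature.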
VDR inh: blocks the human vitamin D receptor; hit rate 0.93% among 400,000; VDR-SRC2-3 peptide fluorescence polarization, 2 h; P11473; AID 504847; Potency, µM, hits mostly inhibitors
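VDR–SRC2-3 interaction, FP format. Cmpds 23 nl via pintool, brief spin, 2 h ambient incubation.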
TDP1 cell noCPT: qHTS for Inhibitors of human tyrosyl-DNA phosphodiesterase 1 (TDP1): qHTS in cells in absence of CPT; DT40 Tdp1-/- hTDP1 cells, no CPT, ATP luminescence, 48 h; Potency, µM (titrated, usually from 46.2 µM), most hits filed as inhibitors; hit rate 15% among 420,000; AID 686978, 2013; also: nearly all actives have a fitted effect of over 55% in size
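Compound effects on proliferation are scored in DT40 Tdp1-/-;hTDP1 cells in the absence of CPT. ATP levels (CellTiter-Glo luminescence) are recorded after a ≥48 hr, 37 °C incubation.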
PLK1 PBD block: inhibitors of human PLK1 polo-box domain binding. Plk1 PBD binding of FITC phosphopeptide, fluorescence polarization. Potency, µM, hits mostly inhibitors. hit rate 2.8% among 360,000; also: series mostly up to about 57 µM; nearly all actives have a fitted effect of over 65% in size
Target sequence (P53350 whole entry, looked up, the tested form may be a part): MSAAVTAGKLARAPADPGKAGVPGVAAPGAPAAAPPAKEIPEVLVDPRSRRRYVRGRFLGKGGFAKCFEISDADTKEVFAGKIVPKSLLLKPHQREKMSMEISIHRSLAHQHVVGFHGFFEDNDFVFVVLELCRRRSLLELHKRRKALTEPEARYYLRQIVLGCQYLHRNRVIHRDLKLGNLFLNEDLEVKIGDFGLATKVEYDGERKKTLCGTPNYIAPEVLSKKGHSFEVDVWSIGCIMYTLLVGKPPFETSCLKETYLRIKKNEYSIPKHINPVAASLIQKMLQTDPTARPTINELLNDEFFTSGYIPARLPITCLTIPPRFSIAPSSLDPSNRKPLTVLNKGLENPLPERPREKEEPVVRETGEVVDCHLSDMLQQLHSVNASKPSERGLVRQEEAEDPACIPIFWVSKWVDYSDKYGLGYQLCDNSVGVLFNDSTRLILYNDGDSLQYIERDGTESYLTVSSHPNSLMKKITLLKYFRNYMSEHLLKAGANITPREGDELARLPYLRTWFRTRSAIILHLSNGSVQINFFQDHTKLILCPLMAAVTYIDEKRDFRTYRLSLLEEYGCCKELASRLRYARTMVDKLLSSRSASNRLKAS
TDP1 inh: blocks human tyrosyl-DNA phosphodiesterase 1; Q9NUW8; recombinant TDP1, AlphaScreen DNA substrate cleavage; Potency, µM (doses to about 130 µM), most hits filed as inhibitors; hit rate 0.28% among 350,000; AID 485290; also: nearly all actives have a fitted effect of over 40% in size
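Compounds were preincubated with Tdp1 (1 nM final) for 15 min at room temperature before substrate (15 nM final) started a 5 min reaction; beads (10 ug/ml final) were then added for 10 min before AlphaScreen detection.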
A number is an active result; - = inactive; ? = inconclusive; . = no result shown; [ ] = another dose, or the depositor's remark. Calls follow the shape of the dose curve; as a rule, active = well fitted curve in the direction sought with a large enough effect; inconclusive = small, poorly fitted or top-dose-only effect, or another doubt; inactive = no such curve, though single readings can be large; an effect the other way counts as inactive or inconclusive.

SMILES | TDP1 cell CPT | GCN5L2 inh | VDR inh | TDP1 cell noCPT | PLK1 PBD block | TDP1 inh
CCOc1cc(N2CCOCC2)c(OCC)cc1NC(=O)COC(=O)COc1cc(C)cc(C)c1 | - | - | - | - | - | -
O=Cc1c(-c2ccc(Cl)cc2)oc2ccc(O)cc12 | - | . | - | ? | - | .
Cc1ccc(CN2CCN(CCCn3cnc4c(OCc5ccccc5)ncnc43)CC2)cc1 | 23µM | . | - | ? | - | .
Cc1noc(/C=C/c2ccco2)c1S(=O)(=O)N1CCC(C(=O)Nc2ccc(F)cc2F)CC1 | ? | - | - | ? | . | -
COc1cccc2[nH]c3ccccc3c(=O)c12 | - | - | - | ? | - | .
Cc1cc(C)cc(Nc2nc3c(S(=O)(=O)c4cccc(Cl)c4)nnn3c3ccsc23)c1 | - | - | - | - | . | -
CC(C)Nc1nc(NCCN2CCCC2)c2sc(-c3ccccc3)cc2n1 | 6.5µM | . | . | 13µM | - | .
CC(=O)Nc1cc(-c2ccc(CO)cc2)cn2c(-c3ccc(F)cc3)cnc12 | 16µM | . | . | 16µM | ? | .
Cc1ccc(Cl)cc1NC(=O)c1sc2nc(C)c(C)c(C)c2c1N | . | - | - | . | . | -
COc1ccc(Cc2nc3c4cnn(-c5cccc(F)c5)c4ncn3n2)cc1 | - | - | - | - | . | -
COC(=O)c1ccccc1NC(=O)NN1CCN(C)CC1 | - | ? | - | - | - | -
CCOc1ccc(C(C(=O)NC2CCCCC2)N(C(=O)Cc2cccs2)c2ccc(-n3cnnn3)c(OC)c2)cc1 (configuration not stated) | ? | - | - | 23µM | - | -
Cc1ccccc1CSc1cn(CC(=O)N2CCCCCC2)c2ccccc12 | ? | - | - | 23µM | . | -
Cc1ccc(OCC(=O)Nc2ccc(S(=O)(=O)N(Cc3ccccc3)c3ccccc3)cc2)cc1 | 18µM | - | - | 4.6µM | . | -
COc1ccc(C(=O)CC(=O)C(=O)Nc2cc(C)ccc2C)cc1 | - | - | - | ? | - | .
CC(C)C[C@@H](CN1CCC[C@@H]1CN1C(=S)NC[C@@H]1Cc1ccc(O)cc1)N1C[C@H](Cc2ccc(O)cc2)N(CC2CCCCC2)C1=S | 18.4µM | . | . | 16.4µM | - | .
CC(=C/c1ccc(C(C)C)cc1)/C=N/NC(=O)CSc1ccccn1 | ? | - | - | ? | - | -
CCN(Cc1ccccc1)C(=O)C1CCC(CNS(=O)(=O)c2ccc3c(c2)CCCC(=O)N3)CC1 (configuration not stated) | ? | - | - | 16µM | . | -
CCn1cc(CCC(=O)NCc2cccc(OC)c2OC)c2ccccc21 | 18µM | - | - | 16µM | - | .
COc1cccc(N2CCN(C(=O)c3ccc(CS(=O)c4cccc(Cl)c4)o3)CC2)c1 (configuration not stated) | 0.52µM | - | - | 0.52µM | . | -
COc1cc2ccccc2cc1C(=O)Nc1ccccc1N1CCCC1 | ? | - | - | ? | - | -[0.505 µM]
Cc1ccc(Cl)cc1N1CCN(C(=O)CCCCCn2c(=O)[nH]c3ccccc3c2=O)CC1 | 0.73µM | - | - | 0.65µM | . | -
CCCCN(CC)CCCNC(=S)Nc1ccc2nc(N3CCN(C)CC3)cc(C)c2c1 | ? | - | - | 16µM | - | -
CCN1CCN(c2oc(/C=C/c3ccc(OC)c(OC)c3)nc2C#N)CC1 | 16µM | - | - | ? | . | -
COc1ccc(C2CC(C(F)(F)F)n3nc(C(=O)N(C)Cc4cn(C)nc4C)c(Cl)c3N2)cc1 (configuration not stated) | ? | - | - | 18µM | - | -
SMILES | TDP1 cell CPT | GCN5L2 inh | VDR inh | TDP1 cell noCPT | PLK1 PBD block | TDP1 inh
Cc1ccc(-n2nc3c(N4CCC(C(=O)NCCc5ccccc5C)CC4)nnc(C)c3c2C)cc1 | 16µM | - | - | 5.8µM | - | -
O=C(/C=C/c1ccco1)Nc1cccnc1 | - | - | - | - | - | -
C[C@H](CO)N1C[C@H](C)[C@@H](CN(C)C(=O)Nc2ccccc2)Oc2ccc(NC(=O)Nc3ccccc3)cc2C1=O | - | - | - | - | - | -
COc1ccc(C2Nc3ccccc3C(=O)N2Cc2ccccc2)cc1COc1ccc(C#N)cc1 (configuration not stated) | . | . | . | . | . | -
O=C(NCc1cccnc1)c1[nH]c(C(F)(F)F)nc1-c1ccccc1 | - | . | . | - | - | .
COc1ccc(-n2c(N3CCN(C)CC3)nc3sc4c(c3c2=O)CCCCC4)cc1 | 23µM | - | - | 15µM | - | -
Cc1ccccc1Nc1nnc(SCC(=O)c2c(N)n(C3CC3)c(=O)[nH]c2=O)s1 | - | - | - | - | - | -
CNC(C)C#Cc1ccc2sc3cccc(OC)c3c(=O)c2c1 (configuration not stated) | ? | - | - | 14.6µM | - | .
CCC1CN(C(=O)N2CCC(C(=O)NCCc3ccc(Cl)cc3)CC2)c2ccccc2O1 (configuration not stated) | 16µM | - | - | 15µM | . | -
Cc1cc(C)cc(NC(=O)CCCn2c(=O)c3cccn3c3ccccc32)c1 | - | - | - | - | . | -
CCOC(=O)CN(c1sc(C)c(C)c1C(=O)OCC)S(=O)(=O)c1ccc(C)cc1 | ? | . | . | 15µM | - | .
CCOc1ccc2c(c1)nc(SCC(=O)c1ccc(Br)s1)n2C | ? | - | 89µM | ? | 30µM | -
COc1ccc(NC(=S)Nc2cccc3ccccc23)cc1OC | - | - | - | - | - | -
CC1(C(=O)OCC(=O)Nc2nnc(-c3ccccc3)o2)CC1(Cl)Cl (configuration not stated) | ? | - | - | ? | - | -
Cc1cc(NC(=O)c2sccc2C)n(-c2nc3ccccc3[nH]2)n1 | ? | - | - | 16.4µM | - | -
CN1CCN(c2ccc(Nc3ccnc4cc(Cl)ccc34)cc2)CC1 | 4.6µM | - | - | 5.8µM | - | -
Cc1ccc2c(c1)cc(CN(Cc1ccco1)C(=O)N1CCOCC1)c1nnnn12 | ? | - | - | - | - | -
COc1ccc(C(=O)CNc2cccc(F)c2)cc1 | - | - | - | - | - | .
O=[N+]([O-])c1ccc(NN=Cc2ccc(O)cc2O)nc1 | 3.3µM | . | - | 5.8µM | - | .
Cc1ccc(NC2=C/C(=N/S(=O)(=O)c3cccs3)c3ccccc3C2=O)cc1C | ? | - | - | 7.3µM | - | -
COc1ccc(-c2noc(CCC(=O)NCC3CCN(Cc4cccc(C)c4)CC3)n2)cc1 | ? | - | - | 23µM | - | -
Cc1ccc(C(=O)N(Cc2cc3cccc(C)c3nc2N(C)C)CC2CCCO2)cc1 (configuration not stated) | - | . | . | - | . | .
CC(/C=N/NC(=O)CSc1ccccn1)=C\c1ccc(C(C)C)cc1 | ? | - | - | 10µM | - | -
